This note sets out measurements from PubChem BioAssay (Tox21).

Records with an inconclusive call do not appear. The source made the active and inactive calls. Unless noted, the call rests on the fitted dose curve; in most records, active means well fitted curve in the direction sought with a large enough effect in the repeat runs; inconclusive means weak or mixed curves; inactive means no such curve, though single readings can be large; an effect the other way counts as inactive or inconclusive.

A short description of test [1]: qHTS assay to identify small molecule phospholipidosis (PLD) inducers (AID 1259344; active means well fitted curve in the direction sought with a large enough effect; an effect the other way counts as inactive or inconclusive). In outline:
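After 4 h attachment on collagen I, HepG2 cells were dosed with compound alongside LipidTOX Red, kept 24 h at 37 C, fixed, and imaged for lamellar phospholipid pits.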

The nature of test [2]: qHTS assay to identify small molecule HDAC inhibitors (AID 1259364).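 Further: wild-type HCT-116 cells with endogenous class I/II HDAC activity; top concentration of the series differs between compounds; nearly all actives have a fitted effect of over 45% in size.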 A digest of the protocol:
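HCT-116 (wild type), 1,500 cells/well, overnight; compound 2 hr 37C 5% CO2; HDAC-Glo I/II reagent 30 min RT; luminescence readout.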

Test [3] is described as follows: qHTS assay to identify small molecule agonists of the sonic hedgehog signaling (Shh) pathway - cell viability counter screen (AID 1259366). Further: nearly all actives have a fitted effect of over 50% in size. In outline:
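After a 4hr attachment at 37C, NIH/3T3 cells bearing an integrated Gli1-driven luciferase reporter were dosed with compounds. Treatment lasted 24hr, with the final hour including CellTiter-Fluor for a fluorescence viability measurement.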

Test [4] in a line: qHTS assay to identify small molecule antagonists of the sonic hedgehog signaling (Shh) pathway - cell viability counter screen (AID 1259367). Further: nearly all actives have a fitted effect of over 55% in size. Further: potency means the concentration at half of the fitted maximal effect. A digest of the protocol:
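Conditioned medium drove Shh signaling in 3T3 Gli1-Luc cells exposed to compounds at 37C and 5% CO2. Viability was determined from CellTiter-Fluor fluorescence, with reagent incubated 1 hr after 23 hr of treatment.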

Test [5] can be described thus: qHTS assay to identify small molecule agonists of the sonic hedgehog signaling (Shh) pathway (AID 1259368; calls by dose curve;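 further: NIH/3T3-derived 3T3Gli1-Luc cells carrying a stable Gli1-driven firefly luciferase reporter; series mostly up to about 92 µM; nearly all actives have a fitted effect of over 15% in size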). In outline:
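Read-out: firefly luciferase luminescence from a Gli1 response element reporter stably integrated in NIH/3T3-derived 3T3Gli1-Luc cells, measured 30 min at room temperature after reagent addition. Compound exposure lasted 24 hr at 37 C, 5% CO2.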

Test [6] deals with Estrogen receptor beta (Homo sapiens) (UniProt Q92731). Description: qHTS assay to identify small molecule agonists of the estrogen receptor beta (ER-beta) signaling pathway (AID 1259377; active means well fitted activation curve with a large enough effect in the signal ratio in the repeat runs, not every such curve was filed as active; the % refers to the signal ratio). A digest of the protocol: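 In HEK293T cells bearing a UAS-beta-lactamase reporter under ER-beta control, DMSO-delivered compounds were incubated for 16 hr at 37C. Activity was detected as fluorescence 2 hours after LiveBLAzer B/G FRET substrate addition.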

Test [7] shares this target. As to the kind of experiment: qHTS assay to identify small molecule antagonists of the estrogen receptor beta (ER-beta) signaling pathway (AID 1259378; active means well fitted inhibition curve with a large enough effect in the signal ratio in the repeat runs, not every such curve was filed as active; the % refers to the signal ratio; further: potency means the concentration at half of the fitted maximal effect). In outline: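 ER-beta-UAS-bla HEK293T (GripTite) cells in 2% charcoal-stripped FBS medium were preincubated 6 hr at 37C, dosed with compound, then stimulated with 1 nM E2 (final) for 16 hr; beta-lactamase reporter read by B/G FRET fluorescence after 2 hr substrate loading.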

Test [8] can be described thus: qHTS assay to identify small molecule agonists of the estrogen receptor beta (ER-beta) signaling pathway - cell viability counter screen (AID 1259380). Further: nearly all actives have a fitted effect of over 30% in size. Further: potency means the concentration at half of the fitted maximal effect. A digest of the protocol:
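Luminescence read-out (CellTiter-Glo, 30 min, room temp) taken in the same wells as the beta-lactamase reporter assay; ER-beta-UAS-bla HEK293T cells exposed to DMSO-dissolved compounds for 16 hr at 37C in 2% charcoal-stripped FBS medium.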

Test [9] in a line: qHTS assay to identify small molecule antagonists of the estrogen receptor beta (ER-beta) signaling pathway - cell viability counter screen (AID 1259382). Further: series mostly up to about 92 µM; nearly all actives have a fitted effect of over 55% in size. In outline:
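Luminescent ATP read-out (CellTiter-Glo, 30 min, RT) taken in the same wells as the bla reporter assay. HEK293T ER-beta-UAS-bla cells in 2% charcoal-stripped FBS were exposed to compounds with 1nM E2 for 16 hr at 37C.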

Test [10] deals with Estrogen receptor (Homo sapiens) (UniProt P03372). As to the kind of experiment: qHTS assay to identify small molecule agonists of the estrogen receptor alpha (ER-alpha) signaling pathway in the presence of an antagonist (AID 1259383; calls by dose curve; further: top concentration of the series differs between compounds; nearly all actives have a fitted effect of over 15% in size). In outline:
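Luciferase luminescence (ONE-Glo, 30min at room temperature) measured in VM7Luc4E2 cells after 22hr compound exposure at 15 concentrations, with 10.0nM ICI-182,780 final present; cells express endogenous ER-alpha and carry four EREs upstream of luciferase.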

The target in test [11] is Thyrotropin receptor (Homo sapiens) (UniProt P16473). As to the kind of experiment: qHTS assay to identify small molecule antagonists of the thyroid stimulating hormone receptor (TSHR) signaling pathway (AID 1259385; calls by dose curve; further: nearly all actives have a fitted effect of over 20% in size; further: potency means the concentration at half of the fitted maximal effect). In outline: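 TSHR-HEK293 cells were plated and held 18 h at 37C/5% CO2, then given compound plus Ro20-1724 and stimulated with TSH at 1.5 ng/mL final. After 30 min at room temperature, cAMP was detected with cAMP-d2/anti-cAMP-cryptate (1 h) by fluorescence.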

In test [12] the target is Estrogen receptor (Homo sapiens) (UniProt P03372). Description: qHTS assay to identify small molecule antagonists of the estrogen receptor alpha (ER-alpha) signaling pathway using the BG1 cell line in the presence of 0.1 nM 17-beta-estradiol (AID 1259244). Further: nearly all actives have a fitted effect of over 50% in size. A digest of the protocol: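 Luminescence after ONE-Glo (30 min, room temperature) measured ERE-luciferase activity in VM7Luc4E2 cells treated 22 h with compound and 0.1 nM final 17beta-estradiol as stimulator.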

A short description of test [13]: qHTS assay to identify small molecule HDAC inhibitors - cell viability counter screen (AID 1259365). Further: series mostly up to about 92 µM; nearly all actives have a fitted effect of over 50% in size. In outline: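 Following a 2hr exposure of overnight-plated wild-type HCT-116 cells to DMSO-delivered compounds, CellTiter-Glo was added and luminescence recorded after 30min at room temperature.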
Test [14] is described as follows: qHTS assay to identify small molecule antagonists of the sonic hedgehog signaling (Shh) pathway (AID 1259369; calls by dose curve; further: potency means the concentration at half of the fitted maximal effect; nearly all actives have a fitted effect of over 45% in size). In outline: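 Luminescence readout: firefly Luc under Gli1 response element in 3T3Gli1-Luc cells (NIH/3T3 clone). Antagonist mode, stimulation by conditioned medium; compound exposure 24hr at 37 C, 5% CO2.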
Test [15] is described as follows: qHTS assay to identify small molecule agonists of the androgen receptor (AR) signaling pathway in the presence of an antagonist - cell viability counter screen (AID 1259379). Further: nearly all actives have a fitted effect of over 25% in size. Further: potency means the concentration at half of the fitted maximal effect. A digest of the protocol: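 Viability counter screen: CellTiter-Fluor fluorescence, measured in the same wells as the luciferase read-out. MDA-kb2 cells, 3,000/well, with nilutamide at 3.0uM final and compounds at 15 concentrations, 16 hr at 37C, 0% CO2.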

The nature of test [16]: qHTS assay to identify small molecule agonists or antagonists of the thyroid stimulating hormone receptor (TSHR) signaling pathway - wild type cell line counter screen (AID 1259384; calls by dose curve; further: potency means the concentration at half of the fitted maximal effect). In outline: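 Wild-type HEK293 cells were plated 18 h at 37 C/5% CO2, pin-dosed with compound plus Ro20-1724 medium, held 30 min at room temperature, then given cAMP-d2 and anti-cAMP-cryptate; fluorescence was read after 1 h. Fifteen concentrations, triplicate.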

The nature of test [17]: qHTS assay to identify small molecule antagonists of the androgen receptor (AR) signaling pathway using the MDA cell line in the presence of 0.5 nM R1881 - cell viability counter screen (AID 1259242). Further: nearly all actives have a fitted effect of over 45% in size. In outline: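 Live-cell protease fluorescence, CellTiter-Fluor, 30 min at 37C. Cells: MDA-kb2, 3,000/well, preincubated 5 hr. Compounds plus 0.5 nM R1881 final, 16 hr, 37C, 0% CO2.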

The target of test [18] is Androgen receptor (Homo sapiens) (UniProt P10275). As to the kind of experiment: qHTS assay to identify small molecule antagonists of the androgen receptor (AR) signaling pathway using the MDA cell line in the presence of 0.5 nM R1881 (AID 1259243). Further: potency means the concentration at half of the fitted maximal effect; nearly all actives have a fitted effect of over 50% in size. A digest of the protocol:
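MDA-kb2, MMTV-luc (AR/GR elements); 3,000 cells/well; cpd + 0.5 nM R1881 final; 16 hr 37C, 0% CO2; ONE-Glo 30 min RT; luminescence.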

Test [19] shares this target. As to the kind of experiment: qHTS assay to identify small molecule agonists of the androgen receptor (AR) signaling pathway in the presence of an antagonist (AID 1259381; calls by dose curve; further: nearly all actives have a fitted effect of over 15% in size). A digest of the protocol:
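Luciferase read-out (ONE-Glo, 30min room temperature) in MDA-kb2 MMTV-reporter cells; agonist mode run in presence of AR antagonist nilutamide, 3.0uM final. Compounds tested as 15-point series, 16hr exposure at 37C, 0% CO2.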

Androgen receptor (Homo sapiens), sequence (P10275 whole entry, looked up): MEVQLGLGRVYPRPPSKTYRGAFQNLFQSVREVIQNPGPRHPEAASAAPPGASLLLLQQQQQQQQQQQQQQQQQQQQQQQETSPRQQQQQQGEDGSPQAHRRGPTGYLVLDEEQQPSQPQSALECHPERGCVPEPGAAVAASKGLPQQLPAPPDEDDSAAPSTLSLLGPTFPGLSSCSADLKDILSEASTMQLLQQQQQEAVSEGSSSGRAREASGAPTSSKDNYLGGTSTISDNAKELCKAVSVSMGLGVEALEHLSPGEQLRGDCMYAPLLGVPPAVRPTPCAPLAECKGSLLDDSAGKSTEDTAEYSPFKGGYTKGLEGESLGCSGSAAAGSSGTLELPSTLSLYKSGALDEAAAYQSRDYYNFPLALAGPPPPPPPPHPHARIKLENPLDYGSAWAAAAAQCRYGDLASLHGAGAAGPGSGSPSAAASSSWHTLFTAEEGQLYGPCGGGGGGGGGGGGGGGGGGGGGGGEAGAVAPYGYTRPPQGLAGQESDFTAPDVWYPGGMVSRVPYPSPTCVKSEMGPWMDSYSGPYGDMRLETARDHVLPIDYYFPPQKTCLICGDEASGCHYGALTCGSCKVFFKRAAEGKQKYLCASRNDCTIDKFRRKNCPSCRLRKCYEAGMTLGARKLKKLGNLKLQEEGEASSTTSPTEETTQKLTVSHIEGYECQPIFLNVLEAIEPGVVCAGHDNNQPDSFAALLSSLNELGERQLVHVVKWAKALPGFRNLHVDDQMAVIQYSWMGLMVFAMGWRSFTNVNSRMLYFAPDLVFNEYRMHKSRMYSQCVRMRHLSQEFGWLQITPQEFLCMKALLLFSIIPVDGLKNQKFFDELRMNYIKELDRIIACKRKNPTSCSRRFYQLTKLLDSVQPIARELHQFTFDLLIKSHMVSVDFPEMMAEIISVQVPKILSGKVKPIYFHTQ
Estrogen receptor beta (Homo sapiens), sequence (Q92731 whole entry, looked up): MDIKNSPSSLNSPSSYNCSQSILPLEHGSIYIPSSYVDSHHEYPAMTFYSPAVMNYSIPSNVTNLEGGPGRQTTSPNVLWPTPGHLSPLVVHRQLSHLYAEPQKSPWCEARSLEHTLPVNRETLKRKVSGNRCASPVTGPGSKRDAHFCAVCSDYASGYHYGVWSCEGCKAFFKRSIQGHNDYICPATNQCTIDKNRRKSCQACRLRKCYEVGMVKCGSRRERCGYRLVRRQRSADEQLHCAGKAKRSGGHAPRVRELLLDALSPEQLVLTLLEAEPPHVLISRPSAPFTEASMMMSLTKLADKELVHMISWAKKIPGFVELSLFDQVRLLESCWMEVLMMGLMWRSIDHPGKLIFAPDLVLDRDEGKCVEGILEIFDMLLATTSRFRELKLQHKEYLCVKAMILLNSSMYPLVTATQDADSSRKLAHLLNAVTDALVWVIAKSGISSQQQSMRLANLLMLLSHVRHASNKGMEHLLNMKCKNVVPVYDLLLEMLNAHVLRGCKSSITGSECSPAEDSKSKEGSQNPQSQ
Estrogen receptor (Homo sapiens), sequence (P03372 whole entry, looked up): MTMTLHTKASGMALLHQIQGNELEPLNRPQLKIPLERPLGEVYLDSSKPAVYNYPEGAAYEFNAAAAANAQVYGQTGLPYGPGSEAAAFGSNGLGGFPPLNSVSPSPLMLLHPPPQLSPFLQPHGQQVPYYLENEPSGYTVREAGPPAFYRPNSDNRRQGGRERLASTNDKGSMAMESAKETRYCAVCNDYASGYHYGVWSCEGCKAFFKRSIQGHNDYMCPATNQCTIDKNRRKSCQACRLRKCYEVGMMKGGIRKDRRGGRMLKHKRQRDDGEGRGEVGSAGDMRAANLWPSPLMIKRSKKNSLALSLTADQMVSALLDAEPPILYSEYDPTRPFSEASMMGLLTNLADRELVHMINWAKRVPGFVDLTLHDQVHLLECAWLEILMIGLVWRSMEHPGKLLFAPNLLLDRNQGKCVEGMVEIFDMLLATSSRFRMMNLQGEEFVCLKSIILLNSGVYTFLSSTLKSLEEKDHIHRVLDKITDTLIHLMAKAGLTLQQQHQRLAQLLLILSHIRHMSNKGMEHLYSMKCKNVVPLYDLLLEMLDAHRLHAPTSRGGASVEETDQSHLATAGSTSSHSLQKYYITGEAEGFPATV
Thyrotropin receptor (Homo sapiens), sequence (P16473 whole entry, looked up): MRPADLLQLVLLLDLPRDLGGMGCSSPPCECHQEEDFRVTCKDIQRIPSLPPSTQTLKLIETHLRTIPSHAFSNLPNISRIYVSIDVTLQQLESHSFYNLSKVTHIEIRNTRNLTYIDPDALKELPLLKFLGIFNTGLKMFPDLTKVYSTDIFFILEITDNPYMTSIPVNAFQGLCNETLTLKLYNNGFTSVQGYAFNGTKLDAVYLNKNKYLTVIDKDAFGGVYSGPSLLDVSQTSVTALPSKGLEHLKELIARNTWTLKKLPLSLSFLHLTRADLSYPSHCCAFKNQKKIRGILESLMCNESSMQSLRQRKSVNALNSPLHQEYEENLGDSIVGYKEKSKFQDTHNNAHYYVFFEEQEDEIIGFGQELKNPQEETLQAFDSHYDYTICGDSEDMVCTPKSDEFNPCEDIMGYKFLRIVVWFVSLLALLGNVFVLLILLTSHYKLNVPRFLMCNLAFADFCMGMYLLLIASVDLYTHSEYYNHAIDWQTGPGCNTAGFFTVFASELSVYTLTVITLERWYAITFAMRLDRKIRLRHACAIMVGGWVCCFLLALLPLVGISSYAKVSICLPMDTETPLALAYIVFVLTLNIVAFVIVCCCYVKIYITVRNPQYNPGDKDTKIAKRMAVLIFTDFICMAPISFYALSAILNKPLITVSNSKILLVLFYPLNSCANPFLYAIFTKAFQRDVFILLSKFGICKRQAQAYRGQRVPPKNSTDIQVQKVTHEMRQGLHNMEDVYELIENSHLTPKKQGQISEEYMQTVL

With `C[N+]1(CC2COC(c3ccccc3)(C3CCCCC3)O2)CCCCC1` (stereo unspecified), the Potency result in test [1], in test [2], in test [3], in test [4], in test [6] and in test [7] was “inactive” throughout. The Potency result in test [8], in [9], in [10] and in [11] was “inactive” throughout. Further, the outcome in test [5] was inactive.

Turning to `OCc1cc(C(O)CNCCCCCCOCCCCc2ccccc2)ccc1O` (stereo unspecified), the Potency result in test [12], in test [13], in test [6], in test [10] and in [11] was “inactive” throughout. The Potency is 4.73 µM (active) in test [4]; 6.68 µM (active) in [14]; 16.8 µM (active) in test [7]; 26.6 µM (active) in test [15]; 21.1 µM (active) in test [8]; 0.0009 µM (active) in test [16]. The result in [5] was inactive.

In the case of `COc1cc2nc(N(C)CCCNC(=O)C3CCCO3)nc(N)c2cc1OC` (stereo unspecified), the Potency result in test [17], in test [1], in [2], in [13], in test [3] and in test [4] was “inactive” in each case. In addition, the Potency result in [6], in test [7], in [8], in test [9], in test [10] and in test [16] was “inactive” throughout. Moreover, the Potency result in test [11] was “inactive”. For the same compound, the outcome in [5] was inactive. Moreover, in [14], the Potency was 13.3 µM (active).

`CCCCCCCCCc1ccc(OCCOCCO)cc1`: the Potency is 2.28 µM (active) in [18], 8.1 µM (active) in [14], 20.4 µM (active) in test [8] and 25.6 µM (active) in [11]. Moreover, the Potency result in test [1], in test [13], in test [6], in test [19] and in [16] was “inactive” throughout. For the same compound, the call in test [5] was inactive.

As for `O=C1OC(CN2CCOCC2)CN1/N=C/c1ccc([N+](=O)[O-])o1` (stereo unspecified), the Potency in test [18] was 26.6 µM (active). In addition, the Potency entry in test [12], in test [1], in [2], in [13], in test [3] and in test [4] was “inactive” in each case. Also, the Potency result in [6], in test [7], in [8], in test [19], in test [9] and in test [10] was “inactive” throughout. In addition, the Potency entry in test [16] and in [11] was “inactive” throughout. Further, in test [5], the call was inactive.

On to `CN(C)C(=O)NC1(c2ccccc2)CCN(CC[C@@]2(c3ccc(F)c(F)c3)CN(C(=O)c3ccccc3)CCO2)CC1`, for which the Potency result in [17], in test [13], in test [15], in test [16] and in test [11] was “inactive” in each case. Moreover, the compound was classed as inactive in test [5]. The Potency in [8] was 71.4 µM (active).
